13 molecules from PubChem BioAssay (NCI) can be followed below.

Compounds without any hit were thinned out: in the full panel of roughly 83,000, 20% have a hit.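 Compound tested at a single concentration for 48 hours in 96-well plates; a percent growth value below 10 was scored as active.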 Unmarked numbers belong to inactive results.

This test concerns 786-0 renal. In words: NCI-60 one-dose screen, 48 h (100 = growth as untreated, 0 = no growth, -100 = all killed). Conditions: 10 µM unless noted.
For `O=S(=O)(Nc1ccc(-n2cnc3cc(-c4ccc(O)cc4)ccc32)cc1)c1ccccc1`, the growth was 101%.

Regarding `O=S(=O)(NCCNc1nccc(-c2c(-c3cccc(O)c3)nc3occn23)n1)c1ccc(Cl)cc1`, the growth was 109%.

With `COc1cc(C2=NN(C(C)=O)C(c3cc(OC)c(OC)c(OC)c3)C2)ccc1O` (stereo not drawn), the growth is 17.9%.

For the molecule `N/C(=N\C(N)=N\c1nc2ccccc2s1)c1cccc(Cl)c1`, the growth was 94.4%.

Regarding `C=C(C)[C@@H]1CC[C@]2(C(=O)N3CCN(C)CC3)CC[C@]3(C)[C@H](CC[C@@H]4[C@@]5(C)CC[C@H](OCCC#N)C(C)(C)[C@@H]5CC[C@]43C)[C@@H]12`, the growth was 22%.

As to `O=C(/C=C(O)/C=C/c1ccc(SC(F)(F)F)cc1)/C=C/c1ccc(SC(F)(F)F)cc1`, the growth was 87.2%.

Regarding `COc1cc(/C(C)=C(\c2ccc(Cl)cc2)c2ccc(OCCN(C)C)cc2)ccc1F`, the growth is 65.7%.

Turning to `COc1cc2oc(-c3cccc(C(=O)Nc4ccc(Cl)cc4)c3)cc(=O)c2c(O)c1OC`, the growth was 38.7%.

Take `COc1ccc2nc(-c3ccc(-c4noc(-c5cc(OC)c(OC)c(OC)c5)n4)cc3)[nH]c2c1`: the growth was 77.8%.

Regarding `COC1=CC(=O)c2ccccc2C1=O`, the growth was 105%.

In the case of `CC(=O)Nc1cccc(-c2ccc3c(c2)NC(=O)/C3=C\c2ccc[nH]2)c1`, the growth is 59%.

On to `COc1c(Cl)c2c(c(OC)c1OC)-c1ccc(SC)c(=O)cc1[C@@H](NC(=O)OCC(F)(F)F)CC2`, for which the growth was 11%.

Turning to `COc1cc(/C=N/NC(=O)c2cnn3c2NC(c2ccccc2)C3)ccc1Oc1ccccc1` (stereo not drawn), the growth was 25.5%.
